The full list was thinned out, with hits kept by preference.
Algae TAG accum – inducers of triacylglycerol accumulation in Chlamydomonas reinhardtii algae; Chlamydomonas reinhardtii TAG, Nile Red fluorescence, 72 h; calls only at 10 µM (by protocol); 0.84% of 44,000 active; AID 1159537; call rule not given here;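 also: hits raise Nile Red signal meaning more stored TAG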
Active calls of the source: *; i = inactive; + = active, no number.

SMILES	Algae TAG accum
COc1ccc(-c2nc3ccccc3c(=O)n2-c2ccc(F)cc2)cc1	i
Cc1cccc(CN2CCN(c3ccccc3)CC2)c1	i
Cc1ccc(N/C(N)=N\[N+](=O)[O-])cc1NC(=O)c1ccc([N+](=O)[O-])cc1	i
O=[N+]([O-])c1ccc(N2CCN(Cc3ccc(Cl)cc3)CC2)cc1	i
Nc1ccc(Cl)cc1C(=O)c1ccccc1	i
COc1ccc(CN2CCN(Cc3ccccc3)CC2)c(C)c1C	i
COc1ccc(CCN(C)Cc2ccc([N+](=O)[O-])o2)cc1OC	i
CN1CCN(C(=O)Cc2ccc(Br)cc2)CC1	i
O=[N+]([O-])c1ccc(N2CCN(Cc3c(Cl)cccc3Cl)CC2)cc1	i
CCc1ccc(CN2CCN(CCO)CC2)cc1	+
CN1CCN(c2cc(N3CCCC3)ccc2[N+](=O)[O-])CC1	i
CC(C)c1ccc(CN2CCN(c3ccccc3)CC2)cc1	i
COc1ccccc1CN1CCN(Cc2cccc(F)c2)CC1	i
Fc1ccc(CCNCc2ccc3c(c2)OCO3)cc1	i
CC(=O)c1ccc(N2CCN(Cc3cc(F)ccc3F)CC2)cc1	i
COc1cccc(N2CCN(Cc3ccc([N+](=O)[O-])cc3)CC2)c1	+
Oc1ccc(CN2CCN(c3ccccc3)CC2)cc1	+
CCC(C)N1CCN(Cc2ccccc2)CC1 (stereo not drawn)	i
CCOc1ccccc1N1CCN(Cc2ccc(SC)cc2)CC1	i
Cc1cccc(N2CCN(Cc3cccc([N+](=O)[O-])c3)CC2)c1C	i
Cc1ccc(CN2CCN(c3ccc(Cl)cc3)CC2)cc1	i
CCN1CCN(Cc2ccc([N+](=O)[O-])cc2)CC1	i
COc1ccccc1-n1c(/C=C/c2cccc([N+](=O)[O-])c2)nc2ccccc2c1=O	i
CN(C)c1ccc(CN2CCN(c3ccccc3Cl)CC2)cc1	i
COc1ccccc1N1CCN(Cc2ccc(C)cc2)CC1	+
SMILES	Algae TAG accum
O=[N+]([O-])c1ccccc1CN1CCN(Cc2ccccc2)CC1	i
CCN1CCN(Cc2cccc(Br)c2)CC1	i
Fc1ccc(N2CCN(Cc3ccccc3)CC2)cc1	+
CCC(C)N1CCN(Cc2ccc([N+](=O)[O-])cc2)CC1 (stereo not drawn)	+
CC(=O)c1ccc(N2CCN(Cc3ccc(Br)cc3)CC2)cc1	i
COc1cc(CN2CCN(Cc3ccccc3)CC2)cc(OC)c1	+
CCOc1ccccc1N1CCN(Cc2ccc(OC)cc2)CC1	i
O=[N+]([O-])c1ccc(O)c(CN2CCN(Cc3ccccc3)CC2)c1	i
O=[N+]([O-])c1cc(Cl)ccc1N1CCNCC1	i
COc1cc(CN2CCN(C)CC2)cc(OC)c1	i
Oc1ccc(CN2CCN(c3ccccc3Cl)CC2)cc1	+
CCc1ccc(CN2CCN(C)CC2)cc1	i
CC(C)N(CC#CCO)Cc1ccccc1	i
Oc1ccc(Cl)cc1CN1CCN(Cc2ccccc2)CC1	+
Oc1cccc(CN2CCN(c3ccc(F)cc3)CC2)c1	i
O=[N+]([O-])c1ccc(CN2CCN(c3ccc(F)cc3)CC2)cc1	+
CN1CCN(c2ccccc2[N+](=O)[O-])CC1	i
O=C(Cc1ccccc1)N1CCN(Cc2ccc([N+](=O)[O-])cc2)CC1	i
Cc1ccccc1N1CCN(Cc2ccc(Cl)cc2)CC1	i
N=c1c2c3c(sc2ncn1Cc1ccco1)CCCC3	i
Fc1ccccc1N1CCN(Cc2ccc(Cl)cc2)CC1	i
CCOc1ccccc1CN1CCN(c2ccccc2OC)CC1	i
COc1ccc(OC)c(CNCCc2cccc(F)c2)c1	i
COc1ccccc1N1CCN(Cc2cc(F)ccc2F)CC1	i
CN1CCN(c2ccc([N+](=O)[O-])cc2C=O)CC1	i
COc1ccc(N2CCN(Cc3ccc([N+](=O)[O-])cc3)CC2)cc1	i
O=C(COc1ccccc1)N1CCN(Cc2ccc([N+](=O)[O-])cc2)CC1	i
N#Cc1no[n+]([O-])c1/C(N)=N/N=C(/N)c1c(C#N)no[n+]1[O-]	i
Oc1ccc(CN2CCN(c3cccc(Cl)c3)CC2)cc1	+
CCOc1ccccc1N1CCN(Cc2ccc(F)cc2F)CC1	i
